Reference: PubChem BioAssay AID2524 (Sanford-Burnham Center for Chemical Genomics, 2010)
In all, about 330,000 compounds went through this assay and about 540 (0.16%) were called active.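 Rule for the calls: active = activation factor of the enzyme at least 2-fold when tested at 20 µM; inactive = the rest.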 The entries come from a sample that favours actives as a whole.

molecular target: Intestinal-type alkaline phosphatase (Homo sapiens) (UniProt P09923); test: enzymatic activation of intestinal alkaline phosphatase – biochemical, luminescence, uHTS, primary screen (AID 2524); conditions: purified human IAP, CDP-Star luminescence, 30 min; at 10 µM; active compounds read high; 1 = vehicle-only enzyme, 0 = enzyme-free background
Sequence (P09923 whole entry, looked up): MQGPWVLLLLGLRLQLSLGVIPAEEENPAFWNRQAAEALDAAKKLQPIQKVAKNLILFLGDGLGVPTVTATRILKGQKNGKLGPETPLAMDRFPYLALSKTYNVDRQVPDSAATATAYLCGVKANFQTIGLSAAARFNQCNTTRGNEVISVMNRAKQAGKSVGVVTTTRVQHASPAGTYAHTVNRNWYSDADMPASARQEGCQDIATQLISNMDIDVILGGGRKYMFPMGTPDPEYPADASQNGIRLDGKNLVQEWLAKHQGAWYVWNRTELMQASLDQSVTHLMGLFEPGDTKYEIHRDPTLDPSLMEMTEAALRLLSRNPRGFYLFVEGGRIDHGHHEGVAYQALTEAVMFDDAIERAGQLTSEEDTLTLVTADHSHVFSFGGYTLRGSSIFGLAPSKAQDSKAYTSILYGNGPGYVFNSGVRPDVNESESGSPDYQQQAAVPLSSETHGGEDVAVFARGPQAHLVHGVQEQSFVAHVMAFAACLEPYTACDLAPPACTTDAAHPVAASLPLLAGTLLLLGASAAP

Activation factor, active:
O=C(Nc1ccc(Cl)cc1)c1ccsn1 4.15, OC(c1nc2ccc(F)cc2[nH]1)C(O)c1nc2ccc(F)cc2[nH]1 (centres undefined) 3.62, Cc1cc(C(=O)NC2CC(C)(C)Cc3c2cnn3-c2ccccc2)n[nH]1 (centres undefined) 2.15, Cn1c(=O)c2c(nc(N/N=C/c3cccs3)n2Cc2ccc(Br)cc2)n(C)c1=O 2.42, CC(C)Oc1ccc(CCC(=O)NNC(=S)NCc2ccccc2)cc1 2.01, Cc1c(NC(=O)CN(C)CC(=O)Nc2ccc(F)c(F)c2F)c(=O)n(-c2ccccc2)n1C 2.09, COc1cccc(/C=N\NC(=O)C2=NNC(=O)C2C)c1O (centres undefined) 2.88, CCCCCCCCc1c(O)nc(-n2[nH]c(C)c(CCO)c2=O)[nH]c1=O 2.2, COc1cc(NC(=O)COC(=O)c2cnc(C)cn2)c(C)cc1[N+](=O)[O-] 2.53, c1ccc2[nH]c(-c3nc4ccccc4[nH]3)nc2c1 2.1, Cc1cc(C)cc(NC(=O)NC2CCN(CC(=O)Nc3cccc(Cl)c3C)CC2)c1 3.04, Cc1cccc(NS(=O)(=O)c2cccc(C(=O)NNC(=O)c3ccccc3O)c2)c1 2.18, COc1ccc(C(=O)NNc2cc(C)nc(NNC(=O)c3ccc(OC)cc3)n2)cc1 2.25

Activation factor, inactive:
CC(=O)N1CCN(C(=O)c2cccc(S(=O)(=O)Nc3ccc(C)cc3)c2)CC1 1.16, Cn1c(=O)c2sccc2n(Cc2ccc(Br)cc2)c1=O 0.619, CCc1c(C)nc(SCC(=O)NC2CCCC2)[nH]c1=O 1.03, CCCCN(CCCC)CCNC(=O)CN1C(=O)COc2ccc(S(=O)(=O)N3CCOCC3)cc21 0.976, Cc1ccc(OCC(=O)NCCCNC(=O)c2cccnc2)cc1C 1.06, Cc1ccc(Cl)c(NC(=O)CN(C)CC(=O)Nc2ccc(F)c(F)c2F)c1Cl 1.68, O=C(COC(=O)c1ccccc1F)Nc1cc(S(=O)(=O)N2CCOCC2)ccc1N1CCCC1 1.03, Oc1ccc(-c2cccc(-c3ccc(O)cc3)c2)cc1 1.01, COc1ccc(C2CC(c3ccccc3)=NN2C(=O)CSc2nccc(=O)[nH]2)cc1 (centres undefined) 0.925, Cc1ccc(OCC(=O)Nc2ccccc2C(=O)NC2CC2)cc1 0.945, C=Cn1cc[n+](CC(=O)c2ccc(OC)c(OC)c2)c1 0.894, Cc1nn(CC2CC2)c(=O)n1N(C)c1ncc(C(F)(F)F)cc1Cl 0.985, Cc1ccc(CN2CCC(n3nccc3NC(=O)CCCc3ccccc3)CC2)o1 1.13, CC(=O)NCCc1ccc(S(=O)(=O)Nc2ccc(C)c(S(=O)(=O)N3CCOCC3)c2)cc1 0.976, CC(=O)NC1C(Oc2ccc(C)cc2)OC2COC(c3ccco3)OC2C1O (centres undefined) 1.11, CCOC(=O)c1sc(NC(=O)CSc2nc(C)cc(C(F)(F)F)n2)c(C#N)c1C 0.888, COc1ccc(-n2nnc3c(=O)n(CC(=O)N4CCC(Cc5ccccc5)CC4)cnc32)cc1 1.02, COc1ccc(CC(=O)N2N=C(C)CC2(O)C(F)(F)F)cc1 (centres undefined) 1.06, CC(C)n1ncc2c(C(=O)Nc3ccc(CC#N)cc3)cc(C3CC3)nc21 0.958, COc1ccc(N2C(=O)NC(NS(=O)(=O)c3ccc(Cl)cc3)(C(F)(F)F)C2=O)cc1 (centres undefined) 0.861, COc1ccc(C(=O)NC2CC(C)(C)Cc3c2cnn3-c2ccccc2)c(OC)c1 (centres undefined) 1.07, COc1ccc(CCC(C)N2CCc3ccccc3C2)cc1 (centres undefined) 0.983, O=C(COC(=O)/C=C/c1nc2ccccc2s1)Nc1ccccc1Oc1ccccc1 0.94, CN(C)C(=O)c1nc2ccc(Cl)cn2c1CNCc1cccc(OC(F)(F)F)c1 0.976, CCOc1ccc(C(=O)COC(=O)c2ccc(-n3cnnn3)cc2)cc1 1.05, Cc1ccc(NC(=O)CCN2C(=O)c3ccccc3C2=O)cc1C 0.917, CC(C)COC(=O)C1C2C=CC3(CN(C(C)c4ccc(Br)cc4)C(=O)C13)O2 (centres undefined) 0.726, CN1CCC(N(C)S(=O)(=O)c2ccc(NC(=O)c3cccc(C#N)c3)cc2)CC1 0.888, Cn1nnnc1SCC(=O)Nc1ccccc1C(=O)NC1CC1 0.94, FC(F)(F)c1cccc(Cc2noc(CN3CCC(N4CCCCC4)CC3)n2)c1 1.17, Cc1ccc(S(=O)(=O)N2[C@@H](c3cccc(Cl)c3)C(C(=O)O)=CC[C@H]2c2ccc(Cl)c(Cl)c2)cc1 1.09, COc1ccc(CC(=O)Nc2c3c(nn2-c2cccc(Cl)c2)CS(=O)C3)cc1 (centres undefined) 1.09, Cn1cnnc1SCC(=O)Nc1ccc(N2CCOCC2)cc1 1.03, COc1cccc(NC(=O)CN2CCN(CC(=O)Nc3ccccc3Cl)CC2)c1 0.935, CCC(C(=O)OCC(=O)Nc1ccc(C(=O)Nc2ccc(OC)cc2)cc1)c1ccccc1 (centres undefined) 1.08, NS(=O)(=O)c1cccc(NC(=O)COC(=O)c2cc([N+](=O)[O-])ccc2N2CCCC2)c1 0.907, Cc1cccc(C(=O)N[C@H](C(=O)NCc2cccs2)C(C)C)c1 1.11, O=C(CCCCO)c1ccc(O)c(Cl)c1 1.08, FC(F)(F)c1ccc(-n2cn[nH]c2=S)cc1 1.1, CC(C)CC(N=C1NC(C)(C)Cc2ccccc21)C(=O)O (centres undefined) 0.9, CCCCN(CC(=O)NC(C)(C)C)C(=O)C(=O)Nc1ccc2c(c1)OCCO2 1.04, Oc1ccc(Br)cc1/C=N/Nc1ccccn1 1.22, COc1ccc(N(CC(=O)NCCSCc2cccc(Cl)c2)S(C)(=O)=O)cc1 1.4, CC12COC3(C(=O)Nc4ccc(Cl)cn4)CC1CCC32C (centres undefined) 0.935, O=C(CSc1nnnn1C1CCCC1)Nc1ccc2c(c1)OCCO2 0.96, COc1cc(NC(=O)COC(=O)CSc2ccc3ccccc3c2)c(C)cc1[N+](=O)[O-] 1.12, Cc1cccc(NC(=O)CSc2nnc(CCCCCNC(=O)OC(C)(C)C)o2)c1C 0.854, COc1ccc(C(=O)NNC(=O)c2cc(C)[nH]n2)cc1 1.61, Cc1ccc2cc(CCNC(=O)c3c(-c4ccccc4Cl)noc3C)c(=O)[nH]c2c1 0.983, CCCCCC1CC(COc2ccccc2)OC1=O (centres undefined) 0.9, COc1ccc(/C=N/NC(=O)c2ccncc2)cc1CN1CCCc2ccccc21 1.06, O=S(=O)(c1ccc(F)cc1)N1CC=C(c2ccccc2)CC1 1.01, CC1CC(C)(C)n2c(O)c(N=NC(N)=S)c3cccc1c32 (centres undefined) 0.927, CCOc1ccccc1N1C(=O)CC(Sc2nccc(C)n2)C1=O (centres undefined) 1.29, Cc1cnc(C(=O)OCC(=O)Nc2ccc(Cl)cc2Cl)cn1 1.07, CN(C)C(=O)c1ccc(NC(=O)c2ccccc2-c2ccccc2)cc1 1.16, COCCN(C(=S)Nc1ccccc1OC)C1CCN(C(C)C)CC1 1.12, C/C(=N\OC(=O)c1ccccc1)c1c(C)nc2cc(C)ccn12 1.06, O=C1COc2ccc(C(=O)CSc3ccc(Br)cc3)cc2N1 1.06, O=C(COc1ccc(Cl)cc1)NCCS(=O)(=O)N1CCN(c2ccc(F)cc2)CC1 0.818, CCOCCCn1c(SCC(=O)Nc2cc(OC)ccc2OC)nc2ccccc2c1=O 0.95, CCN(CC)S(=O)(=O)c1ccc(Cl)c(C(=O)NCCN2CCOCC2)c1 1.07, CCn1cc(CN2CCC(C(=O)Nc3cccc(-c4cccc(Cl)c4)c3)CC2)cn1 1.12, CC(C)(C)OC(=O)NCCCCCNC(=O)c1nc[nH]c1C(=O)NCc1ccccc1 1.26, COc1cc(NS(=O)(=O)c2ccc(N/C=C(\C=O)c3nc4cc(Cl)ccc4o3)cc2)nc(OC)n1 1.26, Cc1cc2c(cc1C)[n+](C)cn2CC(O)COCC1CC=CCC1 (centres undefined) 0.897, O=C(c1ccc(Br)o1)N(c1ccccn1)C1CCCCC1 1.04, CCC(C(=O)Nc1ccc2c(c1)OCCO2)c1ccccc1 (centres undefined) 0.871, CN(C)c1cccc(C(=O)N2CCC(n3nccc3NC(=O)C3CCOC3)CC2)c1 (centres undefined) 1.28, S=c1[nH]cc(-c2ccc(Cl)cc2)n1-c1ccccc1 1.42, CN(C)c1nccc(NCc2ccccc2)c1C#N 1.01, Cc1ccc(C)c(CN2CCC(CNC(=O)Nc3ccc(C)c(F)c3)CC2)c1 1.49, CCOC(=O)C1CCN(C(=O)Nc2cccc(OC)c2)CC1 1.01, O=C(CN1CCC(NC(=O)Nc2ccccc2)CC1)Nc1cccc([N+](=O)[O-])c1 0.94, COC(=O)c1cccc(N(C(=O)CNC(=O)c2cccs2)C(C(=O)NCC2CCCO2)c2ccc(OC)c(OC)c2)c1 (centres undefined) 0.951, CCOC(=O)c1ccc(NC(=O)c2nc[nH]c2C(=O)NCc2ccccc2)cc1 1.59, COc1ccc(C(=O)NC2CC(C)(C)Cc3c2cnn3-c2ccccc2C)o1 (centres undefined) 1.38, CC(C)(C)NC(=O)C(=O)NCc1ccncc1 1.09, [2H]C(CCOS(N)(=O)=O)c1ccccc1 (centres undefined) 0.959, CCCCC(=O)NNC(=S)NC(=O)C(c1ccccc1)c1ccccc1 1.36, Cc1cccc(CN2CCC(CNC(=O)Nc3ccc(F)c(Cl)c3)CC2)c1 1.31
